{
  "source": "PubChem BioAssay",
  "note": "Potency and affinity values are given separately. Unmarked numbers belong to inactive results.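 The calls were made as follows: active = signal drop whose fitted half-maximal concentration is at most twice the top valid dose, in every test run; inconclusive = mixed calls across runs, poor fit, or flat 30 to 70% inhibition; inactive = wrong direction, flat within 30%, or potency beyond limit.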",
  "data": [
    {"assay": "RMG-1 ovarian cancer cell viability loss – cherry-pick, dose response (AID 687029);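 also: cells exposed to compound for 96 hours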", "settings": "RMG-1 viability, CellTiterGlo ATP luminescence, 96 h; series mostly up to 35 µM; activity change, negative = inhibition: at the top concentration", "values": [
      {"smiles": "C[C@@H]1CCCCO[C@H](CN(C)C(=O)Cc2ccccc2)[C@@H](C)CN([C@@H](C)CO)C(=O)c2cc(NC(=O)Nc3ccc(C(F)(F)F)cc3)ccc2O1", "activity change, negative = inhibition": "-50.6%"},
      {"smiles": "O=S(=O)(c1ccccc1F)N1CC[C@@H]2[C@H]1c1cc(-c3cccc(F)c3)ccc1N[C@@H]2CO", "activity change, negative = inhibition": "23.8%"},
      {"smiles": "Cc1ccc(S(=O)(=O)Nc2ccc3c(c2)C(=O)N([C@@H](C)CO)C[C@@H](C)[C@H](CN(C)Cc2ccc(C(F)(F)F)cc2)OCCCC[C@H](C)O3)cc1", "activity change, negative = inhibition": "13.3%"},
      {"smiles": "O=C(Nc1ccc(F)cc1)N1CCCCN2[C@@H](CO)[C@@H](c3ccc(C#Cc4ccccc4)cc3)[C@@H]2C1", "activity change, negative = inhibition": "17%"},
      {"smiles": "COc1ccc(CN(C)C[C@H]2OCCCC[C@@H](C)Oc3ccc(NC(=O)Nc4ccc(F)cc4)cc3C(=O)N([C@@H](C)CO)C[C@@H]2C)cc1", "activity change, negative = inhibition": "0.784%"},
      {"smiles": "C[C@@H]1CN([C@H](C)CO)C(=O)c2cc(NC(=O)Nc3ccc(C(F)(F)F)cc3)ccc2O[C@@H](C)CCCCO[C@@H]1CN(C)C(=O)c1ccccc1", "activity change, negative = inhibition": "5.51%"},
      {"smiles": "C[C@H]1CCCCO[C@H](CN(C)C(=O)C2CCCCC2)[C@@H](C)CN([C@@H](C)CO)C(=O)c2cc(NC(=O)Nc3ccc(F)cc3)ccc2O1", "activity change, negative = inhibition": "8.37%"},
      {"smiles": "O=c1ccc2ccccc2c2ccccc12", "activity change, negative = inhibition": "26.3%"},
      {"smiles": "COc1ccc(S(=O)(=O)Nc2ccc3c(c2)C(=O)N([C@H](C)CO)C[C@H](C)[C@H](CN(C)Cc2ccc(C(F)(F)F)cc2)OCCCC[C@H](C)O3)cc1", "activity change, negative = inhibition": "7.38%"},
      {"smiles": "COc1cc(/C=C2\\SC(=S)N(CCC(=O)N3CCCCC3)C2=O)cc(OC)c1OC", "activity change, negative = inhibition": "35.3%"},
      {"smiles": "C[C@@H]1CN([C@H](C)CO)C(=O)c2cc(NC(=O)NC3CCCCC3)ccc2O[C@@H](C)CCCCO[C@H]1CN(C)Cc1ccc(C(F)(F)F)cc1", "activity change, negative = inhibition": "8.13%"},
      {"smiles": "Cc1ccc(-c2csc(NC3OC(=O)c4ccccc43)n2)cc1", "note": "(stereo not given)", "activity change, negative = inhibition": "20.6%"},
      {"smiles": "Cc1nc(SCC(=O)Nc2nc3ccccc3s2)c(C#N)c(C)c1C", "activity change, negative = inhibition": "28.5%"},
      {"smiles": "COc1cccc(S(=O)(=O)N2C[C@@H]3N[C@H](C2)C3c2ccc(/C=C/c3ccccc3)cc2)c1", "note": "(stereo not given in full)", "activity change, negative = inhibition": "18.7%"},
      {"smiles": "CN1c2ccc(-c3ccccc3)cc2[C@H]2[C@H](CCN2C(=O)NC2CCCCC2)[C@@H]1CO", "activity change, negative = inhibition": "19.6%"},
      {"smiles": "COc1ccc(S(=O)(=O)N(C)C[C@H]2OCCCC[C@H](C)Oc3ccc(NS(=O)(=O)c4ccc(F)cc4)cc3C(=O)N([C@@H](C)CO)C[C@@H]2C)cc1", "activity change, negative = inhibition": "13.6%"},
      {"smiles": "CO[C@@H]1CN(C)C(=O)c2cc(NC(=O)c3ccc(-c4ccccc4)cc3)ccc2OC[C@H](C)NC[C@H]1C", "activity change, negative = inhibition": "8.56% [at 30 µM]"},
      {"smiles": "Cc1noc(C)c1S(=O)(=O)Nc1ccc2c(c1)C(=O)N([C@H](C)CO)C[C@H](C)[C@@H](CN(C)C(=O)Nc1ccc(C(F)(F)F)cc1)OCCCC[C@H](C)O2", "activity change, negative = inhibition": "4.26%"},
      {"smiles": "Cc1ccc(S(=O)(=O)N(C)C[C@@H]2Oc3cc(C#Cc4ccncc4)ccc3S(=O)(=O)N([C@H](C)CO)C[C@H]2C)cc1", "activity change, negative = inhibition": "-2.44%"},
      {"smiles": "Cc1ccc2cccc(NS(=O)(=O)c3ccccc3)c2n1", "activity change, negative = inhibition": "17.5%"},
      {"smiles": "O=C1/C(=C/c2ccccc2F)SC(=S)N1CC(=O)N1CCCCC1c1cccnc1", "note": "(stereo not given)", "activity change, negative = inhibition": "18.3%"},
      {"smiles": "O=C(/C=C/c1ccccc1)Nc1cccc(C(=O)O)c1", "activity change, negative = inhibition": "18%"},
      {"smiles": "O=C(NCCc1ccccc1)c1ccc2c(c1)OCCCO2", "activity change, negative = inhibition": "41%"},
      {"smiles": "Cc1ccccc1S(=O)(=O)N1CC[C@@H]2[C@H](CO)Nc3ccc(-c4cccc(F)c4)cc3[C@@H]21", "activity change, negative = inhibition": "17.6%"},
      {"smiles": "C[C@H](CO)N1C[C@H](C)[C@@H](CN(C)C(=O)C2CCCCC2)OCCCC[C@H](C)Oc2ccc(NS(=O)(=O)c3ccc(Cl)cc3)cc2C1=O", "activity change, negative = inhibition": "17.1%"},
      {"smiles": "Cc1cc(C)c2sc(NNC(=O)c3ccc(S(=O)(=O)N4CCc5ccccc5C4)cc3)nc2c1", "activity change, negative = inhibition": "44.3%"},
      {"smiles": "Cc1ccc(S(=O)(=O)Nc2ccc3c(c2)CC(=O)N([C@@H](C)CO)C[C@H](C)[C@@H](CN(C)C(=O)Nc2ccc(C(F)(F)F)cc2)O3)cc1", "activity change, negative = inhibition": "15.3%"},
      {"smiles": "CN(C)CCN(C(=O)/C=C/c1cccs1)c1nc2c(F)cc(F)cc2s1", "activity change, negative = inhibition": "48.7%"},
      {"smiles": "C[C@H](CO)N1C[C@H](C)[C@@H](CN(C)Cc2ccc(Cl)c(Cl)c2)Oc2ccc(NS(=O)(=O)c3ccccc3)cc2CC1=O", "activity change, negative = inhibition": "2.06%"},
      {"smiles": "CCCC(=O)N1CCN(c2ccc(NC(=O)c3ccc([N+](=O)[O-])o3)cc2)CC1", "activity change, negative = inhibition": "19.1%"},
      {"smiles": "Cc1ccc(S(=O)(=O)Nc2ccc3c(c2)nc(CCN2CCCC2)n3C)cc1", "activity change, negative = inhibition": "17.9%"},
      {"smiles": "C[C@@H]1CN([C@H](C)CO)C(=O)c2cc(NC(=O)Nc3ccccc3)ccc2O[C@@H](C)CCCCO[C@@H]1CN(C)Cc1ccc(C(F)(F)F)cc1", "activity change, negative = inhibition": "-51.6%"},
      {"smiles": "COc1cc(-c2c(-c3cc(OC)c(OC)c(OC)c3)noc2C)ccc1F", "activity change, negative = inhibition": "1.56% [at 16 µM]"},
      {"smiles": "C[C@H]1O[C@@H](O[C@H]2[C@@H](O)C[C@H](O[C@H]3[C@@H](O)C[C@H](O[C@H]4CC[C@@]5(C)[C@H](CC[C@@H]6[C@@H]5C[C@@H](O)[C@]5(C)[C@@H](C7=CC(=O)OC7)CC[C@]65O)C4)O[C@@H]3C)O[C@@H]2C)C[C@H](O)[C@@H]1O", "activity change, negative = inhibition": "43.4%"},
      {"smiles": "Cc1ccc(S(=O)(=O)N(C)C[C@@H]2Oc3cc(C#Cc4ccncc4)ccc3S(=O)(=O)N([C@H](C)CO)C[C@@H]2C)cc1", "activity change, negative = inhibition": "3.4%"},
      {"smiles": "CC(C)CC#Cc1ccc2c(c1)O[C@H](CN(C)Cc1ccc(C(=O)O)cc1)[C@@H](C)CN([C@H](C)CO)S2(=O)=O", "activity change, negative = inhibition": "9.8%"},
      {"smiles": "Cc1cc(NC(=O)CCCS(=O)(=O)c2nc(-c3cccs3)cc(C(F)(F)F)n2)no1", "activity change, negative = inhibition": "40.7%"},
      {"smiles": "COc1ccccc1C#Cc1ccc2c(c1)O[C@H](CN(C)Cc1cccnc1)[C@H](C)CN([C@@H](C)CO)S2(=O)=O", "activity change, negative = inhibition": "14.4%"},
      {"smiles": "C[C@@H]1CCCCO[C@H](CN(C)Cc2ccc(C(F)(F)F)cc2)[C@H](C)CN([C@@H](C)CO)C(=O)c2cc(NS(=O)(=O)c3ccc(F)cc3)ccc2O1", "activity change, negative = inhibition": "19.4%"},
      {"smiles": "CC(=O)Nc1ccc(S(=O)(=O)c2ccnc3cc(Cl)ccc23)cc1", "activity change, negative = inhibition": "31.9%"}
    ]}
  ]
}
